{"source": "PubChem BioAssay AID624296", "about": "(National Center for Advancing Translational Sciences (NCATS), 2012)", "note": "Values joined by “and” are separate entries in the source; they are usually repeats but may differ in a detail not shown here. Equal values may be shown once. Among all 350,000 compounds or so, about 9,900 (2.8%) were called active. Another 15% or so got no clear call; they are omitted. Calls follow the shape of the dose curve; as a rule, active = well fitted activation curve with a large enough effect; inconclusive = small, poorly fitted or top-dose-only effect; inactive = no such curve, though single readings can be large or run the other way. This excerpt belongs to a sample that is enriched for actives. Some compounds were tested as several samples or in several runs, with calls that do not always agree. Potency is read from the fitted curve at half-maximal effect."}
{"assay": "A quantitative high throughput screen for small molecules that induce DNA re-replication in MCF 10a normal breast cells; also: nearly all actives have a fitted effect of over 50% in size; as to activity, positive = re-replication: % of control where 0% means no effect.", "settings": "MCF 10A DNA re-replication, Hoechst nuclear intensity, 48 h; series mostly up to 46.1 µM; activity, positive = re-replication: at the top concentration"}
{"smiles": "CCc1c(Nc2ccccc2C)nc(N)[nH]c1=O", "activity, positive = re-replication": "-6.06% (inactive)"}
{"smiles": "CN(CC(=O)NC1CCN(Cc2ccccc2)CC1)S(=O)(=O)c1ccc(Cl)s1", "activity, positive = re-replication": "1.48% (inactive)"}
{"smiles": "Oc1c(Cl)cc(Cl)c(Cl)c1Cc1c(O)c(Cl)cc(Cl)c1Cl", "Potency": "inactive and 920 nM (active)"}
{"smiles": "CCCN=C1N(C)C[C@@H]2[C@@H]3C(=O)N(Cc4ccccc4)C(=O)[C@@H]3[C@](C)(C(=O)OC)N12", "activity, positive = re-replication": "1.39% (inactive)"}
{"smiles": "COC(=O)[C@]1(Cc2ccccc2)N[C@H](CN(C)S(=O)(=O)c2ccc(F)cc2)[C@@H]2C(=O)N(Cc3ccccc3)C(=O)[C@@H]21", "activity, positive = re-replication": "4.15% (inactive)"}
{"smiles": "O=C1OC(Oc2ccc(Br)cc2)(c2ccccc2)c2ccccc21", "note": "(centres undefined)", "Potency": "11.6 µM (active)"}
{"smiles": "C=C(C)CNc1cc(S(=O)(=O)N2CCOCC2)ccc1Oc1ccccc1", "activity, positive = re-replication": "1.46% (inactive)"}
{"smiles": "Cc1coc2c(O)cc3c(c12)OC1(N2CCCCC2)C(=O)NCCCC31", "note": "(centres undefined)", "Potency": "18.4 µM (active)"}
{"smiles": "Cc1c(C)n(Cc2ccc(Cl)cc2)c2ccc(C(=O)NCCCN3CCOCC3)cc12", "Potency": "23.1 µM (active)"}
{"smiles": "CCOC(=O)C1=CN(Cc2ccc(Br)cc2)S(=O)(=O)NC1C", "note": "(centres undefined)", "activity, positive = re-replication": "-1.7% (inactive)"}
{"smiles": "O=C(CCCOc1ccccc1)NNC(=O)c1ccc(Cl)cc1", "activity, positive = re-replication": "-2.69% (inactive)"}
{"smiles": "CC(=O)NCC(=O)NC1CCCc2c1cnn2-c1ccccc1F", "note": "(centres undefined)", "activity, positive = re-replication": "-1.44% (inactive)"}
{"smiles": "Cc1cccc(NC(=O)c2cccnc2Cl)n1", "activity, positive = re-replication": "-3.66% (inactive)"}
{"smiles": "CCC1(C)Cc2c(sc3nc(SC)[nH]c(=O)c23)CO1", "note": "(centres undefined)", "activity, positive = re-replication": "-1.6% (inactive)"}
{"smiles": "Cc1nn(-c2ccccc2)c(C)c1/C=C/C(=O)OC(C)C(N)=O", "note": "(centres undefined)", "activity, positive = re-replication": "1.07% (inactive)"}
{"smiles": "COc1ccc(Nc2ccc3ccccc3c2)cc1", "Potency": "23.1 µM (active)"}
{"smiles": "c1ccc2c(c1)OC1OC2Oc2ccccc21", "activity, positive = re-replication": "-3.33% (inactive)"}
{"smiles": "COc1ccc(CNC(=O)COc2ccccc2C(=O)c2cnn(-c3ccccc3)c2)cc1OC", "Potency": "13 µM (active)"}
{"smiles": "CCCCNCCS(=O)(=O)NCc1ccccc1", "activity, positive = re-replication": "6.56% (inactive)"}
{"smiles": "CCCCNC1(C#N)CCN(Cc2ccccc2)CC1", "activity, positive = re-replication": "-3.09% (inactive)"}
{"smiles": "CCN(CC)CCNC(=O)c1ccc(NC(=O)c2cc(-c3ccncc3)nc3ccccc23)cc1", "activity, positive = re-replication": "8.64% (inactive)"}
{"smiles": "O=C(Nc1nnc(CCc2ccccc2)s1)C1CCCO1", "note": "(centres undefined)", "activity, positive = re-replication": "-6.69% (inactive)"}
{"smiles": "COc1ccccc1CNC(=O)COC(=O)c1cccs1", "activity, positive = re-replication": "-5.75% (inactive)"}
{"smiles": "CC(Sc1ccccc1F)C(=O)Nc1cccc(S(=O)(=O)N2CCOCC2)c1", "note": "(centres undefined)", "activity, positive = re-replication": "5.65% (inactive)"}
{"smiles": "O=C(/C=C/c1ccccc1)c1ccccc1O", "Potency": "20.6 µM (active)"}
{"smiles": "CCN(CC)S(=O)(=O)c1cc(C(=O)Nc2cc(S(=O)(=O)N3CCOCC3)ccc2N2CCCC2)ccc1F", "activity, positive = re-replication": "-0.679% (inactive)"}
{"smiles": "COc1ccc(CCNC(=O)COC(=O)C2CC2C)cc1", "note": "(centres undefined)", "activity, positive = re-replication": "-1.5% (inactive)"}
{"smiles": "CSc1nc(C)cc(SC(C(C)=O)C(=O)Nc2ccccc2)n1", "note": "(centres undefined)", "activity, positive = re-replication": "-0.661% (inactive)"}
{"smiles": "Cc1sc(NC(=O)C2=COCCO2)c(C#N)c1C", "activity, positive = re-replication": "1.25% (inactive)"}
{"smiles": "COc1ccc(C2(c3ccc(OC)cc3)NC(=O)N(CC(=O)Nc3cc(C)on3)C2=O)cc1", "activity, positive = re-replication": "18.8% (inactive)"}
{"smiles": "CN(CC(=O)Nc1ccc(OC(F)F)cc1)S(=O)(=O)/C=C/c1ccccc1", "activity, positive = re-replication": "-0.819% (inactive)"}
{"smiles": "CC(OC(=O)CN1C(=O)COc2ccccc21)C(=O)NCc1ccc(F)cc1", "note": "(centres undefined)", "activity, positive = re-replication": "-13.3% (inactive)"}
{"smiles": "Cc1cc(C(F)(F)F)nn1-c1nc(-c2ccco2)cc(C(F)(F)F)n1", "activity, positive = re-replication": "-6% (inactive)"}
{"smiles": "CC1(C)C[C@H]2C3=CCC4[C@@]5(C)CC[C@H](O)[C@](C)(CO)C5CC[C@@]4(C)[C@]3(C)C[C@@H](O)[C@@]2(CO)[C@@H](O)[C@@H]1O", "note": "(some centres undefined)", "activity, positive = re-replication": "0.808% (inactive)"}
{"smiles": "CC(=O)N1CCc2c(sc(NC(=O)CCS(=O)(=O)c3ccc(C)cc3)c2C(N)=O)C1", "Potency": "3.26 µM (active)"}
{"smiles": "COc1ccc(NC(=O)C(=O)NCC(=O)Nc2cccc(C(F)(F)F)c2)cc1", "activity, positive = re-replication": "-3.28% (inactive)"}
{"smiles": "COc1ccc(-c2csc(N3CCN(Cc4ccc5c(c4)OCO5)CC3)n2)cc1", "activity, positive = re-replication": "0.265% (inactive)"}
{"smiles": "CCOc1cccc(-n2nnnc2-c2ccc(OC)cc2)c1", "Potency": "6.51 µM (active)"}
{"smiles": "CC12CCCCC1=CC(=O)CC2", "note": "(centres undefined)", "activity, positive = re-replication": "-3.75% (inactive)"}
{"smiles": "O=C1OCC2=C1C(c1ccc(Cl)cc1)c1cc3c(cc1O2)OCO3", "note": "(centres undefined)", "activity, positive = re-replication": "29.5% (inactive)"}
{"smiles": "CN1CCN(c2ccc(NC(=O)c3ccccc3)cc2)CC1", "activity, positive = re-replication": "9.59% (inactive)"}
{"smiles": "CCN1CCN(C(=O)CSc2ccc(C)cc2)CC1", "activity, positive = re-replication": "0.479% (inactive)"}
{"smiles": "O=S(=O)(c1ccccc1)N(CC(O)CN1CCCCC1)c1ccccc1", "note": "(centres undefined)", "activity, positive = re-replication": "4.96% (inactive)"}
{"smiles": "CC(=O)NC1=NN(C(C)=O)C(C)(CCS(=O)(=O)c2ccc(Cl)c(Cl)c2)S1", "note": "(centres undefined)", "activity, positive = re-replication": "-0.888% (inactive)"}
{"smiles": "COc1ccc(S(=O)(=O)Nc2ccc3cn[nH]c3c2)cc1[N+](=O)[O-]", "activity, positive = re-replication": "-2.12% (inactive)"}
{"smiles": "CCOc1ccc(C(=O)NC2CCN(C(=O)Nc3ccccc3OC)CC2)cc1", "activity, positive = re-replication": "0.507% (inactive)"}
{"smiles": "O=C(Nc1cccc(S(=O)(=O)NC2=NCCC2)c1)c1ccc(F)cc1F", "activity, positive = re-replication": "-17.2% (inactive)"}
{"smiles": "CCOC(=O)c1cc(C#N)c(N2CCCCC2)nc1-c1ccccc1", "Potency": "13 µM (active)"}
{"smiles": "O=S(=O)(NCC1CN(S(=O)(=O)c2ccc3c(c2)OCCO3)C1)c1c(F)cccc1F", "activity, positive = re-replication": "-5.63% (inactive)"}
